# Measured values reported in PubChem BioAssay AID1347383 (Zoeller Lab, School of Medicine, Boston University, 2020).
# Activity calls are given as the source filed them.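 Rule for the calls: active = cell survival after UV exposure 2 SD above solvent-only control wells at 10 µM, confirmed on one or two repeats; inactive = the rest.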
# Assay: cell survival after pyrene fatty acid photosensitization – ZR-82 cells, Analyticon library, screen 2, phospholipid biosynthesis inhibitor project, primary screen (AID 1347383);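 note: survival reflects blocked phospholipid synthesis cutting uptake of the phototoxic fatty acid; compound and fatty acid exposure 3 h then viability read next day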
# Details: ZR-82 CHO cells, pyrene-fatty acid UV killing, CellTiter Blue; at 10 µM; peroxisome-deficient CHO-K1 variant; with DGAT-1, DGAT-2 and ACAT inhibitors
row,Structure (SMILES),outcome
1,C=CC#Cc1ccc(-c2cccs2)s1,inactive
2,O=C(O)C1(O)C[C@@H](O)C(O)[C@H](O)C1 (stereo not given in full),inactive
3,COc1cc(=O)oc(C(C)C(C)O)c1CO (stereo not given),inactive
4,C[C@@H]1CCC2C(C)(C)[C@H](O)CC[C@]2(C)[C@@]12Cc1c(O)cc3c(c1O2)CNC3=O (stereo not given in full),inactive
5,CO[C@H]1/C=C/[C@@](C)(O)/C=C/C(=O)O[C@H](C)[C@@H](C)CC/C=C/1C,inactive
6,Nc1ccccc1CCCCCCCCC(=O)O,inactive
7,COC1C(OC(=O)/C=C/C=C/C=C/C=C/C(=O)O)CCC2(CO2)C1C1(C)OC1CC=C(C)C (stereo not given),inactive
8,C/C=C(/C)C(=O)Oc1c(OC)c(OC)cc2c1-c1c(cc(OC)c(OC)c1OC)C[C@](C)(O)[C@@H](C)C2,inactive
9,N#CC(OC(=O)c1ccccc1)c1ccccc1 (stereo not given),inactive
10,C=C(C=O)[C@]1(O)C[C@@]2(C)C(=CC1=O)C=C[C@H](OC(=O)/C=C/C=C/[C@H](C)CC)[C@@H]2C,inactive
11,O=C1c2c(O)cc(O)cc2OC(c2cc(O)c(O)c(O)c2)C1O (stereo not given),inactive
12,O=c1c(O)c(-c2ccccc2)oc2cc(O)cc(O)c12,inactive
13,CC(=O)O[C@H]1CC2C(COC(=O)CC(C)C)=CO[C@@H](OC(=O)CC(C)C)C2[C@@]12CO2 (stereo not given in full),inactive
14,CN1[C@@H]2CC[C@H]1CC(OC(=O)C(CO)c1ccccc1)C2 (stereo not given in full),inactive
15,CC1CCC2(C(=O)O)CCC3(C)C(C=CC4C5(C)CC(O)C(O)C6(C)COC(CC43C)C65)C2C1(C)O (stereo not given),inactive
16,C=C(C(=O)O)[C@@H]1CC[C@H](C)[C@@H]2CC(=O)C(C)=C2C1,inactive
17,C/C=C/[C@@H]1C=C[C@@H]2C[C@H](C)CC[C@H]2[C@]1(C)C(O)=C1C(=O)[C@@H](CO)N(C)C1=O,inactive
18,Cc1cc2c(CO)cc(O)cc2o1,inactive
19,COc1ccc2cc3[n+](cc2c1OC)CCc1cc2c(cc1-3)OCO2,inactive
20,Oc1ccc([C@@H]2Oc3cc(O)cc(O)c3C[C@@H]2O)cc1,inactive

row,Structure (SMILES),outcome
1,C=CC(C)(C)c1cc2cc3c(cc2oc1=O)OC(C(C)(C)OC(C)=O)C3 (stereo not given),inactive
2,COc1cc2c(cc1O)C(=O)CC1C(C)(C)C(=O)CCC21C (stereo not given),inactive
3,CC(=O)O[C@H]1C[C@@]2(C)[C@@H](CC[C@H]3[C@@]4(C)C=CC(=O)[C@@H](C)[C@@H]4[C@H](O)C(=O)[C@@]32C)/C1=C(/CCC=C(C)C)C(=O)O,inactive
4,CC1(C)CCCC2(C)C(CO)C3CCC2C31 (stereo not given),inactive
5,O=c1ccc2cc3ccoc3cc2o1,inactive
6,COc1c(OC)c(OC)c2c(c1OC)c(=O)c1ccccc1n2C,inactive
7,CCCC/C=C\CCCCCCCc1cc(=O)c2ccccc2n1C,inactive
8,C/C=C/C(O)CC(=O)O (stereo not given),inactive
9,CC(C)=CCc1cc(C(=O)/C=C/c2ccc(O)cc2)c(O)cc1O,inactive
10,C=C1C[C@]23C[C@H]1CC[C@H]2[C@]1(C)CCC[C@@]2(COC(C)=O)C(=O)O[C@H]([C@H]21)[C@@H]3OC(C)=O,active
11,CCCCCC1CC(O)CC(=O)O1 (stereo not given),inactive
12,COC(=O)c1ccccc1O[C@@H]1O[C@H](CO)[C@@H](O)[C@H](O)[C@H]1O[C@@H]1O[C@@H](C)[C@H](O)[C@@H](O)[C@H]1O,inactive
13,C[C@@H]1O[C@@H](Oc2c(-c3ccc(O)cc3)oc3cc(O)cc(O)c3c2=O)[C@H](O)[C@H](O)[C@H]1O,inactive
14,O=C1c2ccc(O)cc2O[C@@H](c2ccc(O)c(O)c2)[C@@H]1O,inactive
15,O=C(O)COC(=O)CCCCCCCO,inactive
16,C[C@@H]1O[C@@H](Oc2c(-c3ccc(O)c(O)c3)oc3cc(O)cc(O)c3c2=O)[C@H](O)[C@H](O)[C@H]1O,inactive
17,Oc1ccccc1-c1c(O)cc(O)c(-c2ccccc2)c1O,inactive
18,CCC(C)C(=O)OC1CCC=C2C=CC(C)C(CCC(O)CC(O)CC(=O)OC)C21 (stereo not given),inactive
19,Nc1ncnc2c1ncn2[C@@H]1O[C@H](CO)C[C@H]1O,inactive
20,CC1(C)C=Cc2c(c3ccccc3[nH]c2=O)O1,inactive
